Assay [1] is described as follows: qHTS assay to identify small molecule agonists of the hypoxia (HIF-1) signaling pathway - cell viability counter screen (AID 1224844; calls by dose curve; further: nearly all actives have a fitted effect of over 50% in size). In a few lines:
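Multiplexed with the HRE beta-lactamase assay, this viability read used CellTiter-Glo luminescence (30 min, RT) on HRE-bla ME-180 cells treated 17 hrs with compounds in 0.5% dialyzed FBS medium.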

The nature of assay [2]: qHTS assay to identify small molecule agonists of H2AX (AID 1224845; active means well fitted activation curve with a large enough effect in the signal ratio in the repeat runs, not every such curve was filed as active; the % refers to the signal ratio). Put shortly: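 Phospho-H2AX Ser139 measured by HTRF (ex 320 nm; em 665 and 620 nm) after 24 hr antibody incubation. Compounds, 15 concentrations, 0.76% DMSO, were applied to CHO-K1 cells for 3hr at 37C before lysis.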
For orientation: Quantitative high-throughput screening tests each substance at several concentrations.

A short description of assay [3]: qHTS assay to identify small molecule agonists of the hypoxia (HIF-1) signaling pathway (AID 1224846; active means well fitted activation curve with a large enough effect in the signal ratio in the repeat runs, not every such curve was filed as active; the % refers to the signal ratio). Put shortly:
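Hypoxia-pathway activation was scored as increased beta-lactamase from an HRE-controlled reporter in ME-180 cells; plated at 2,000 cells per well with 0.5% dialyzed FBS, they were exposed 17 hrs to compounds and then given CCF4-AM.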

Assay [4] in a line: qHTS assay to identify small molecule antagonists of the estrogen related receptor (ERR) signaling pathway from Tox21 library (AID 1224848). Further: nearly all actives have a fitted effect of over 50% in size. Put shortly: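 Reading was by luminescence 30 min after ONE-Glo addition. Before that, ERR cells at 2,000 per well had rested 6 h at 37 C/5% CO2 and then received pin-tooled compounds in DMSO for 18 h at 37 C.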
Assay [5] can be described thus: qHTS assay to identify small molecule agonists of the estrogen related receptor (ERR) signaling pathway from Tox21 library (AID 1224849; calls by dose curve; further: nearly all actives have a fitted effect of over 15% in size). Particulars: ERR reporter cell line, ONE-Glo luciferase, 18 h; at 92.4 µM (top of the series) unless noted. Put shortly:
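Six hours post-seeding at 37 C/5% CO2, ERR cells receive DMSO-solubilised compounds; after 18 h at 37 C, ONE-Glo reagent is applied and luminescence recorded.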

The nature of assay [6]: qHTS RealTime-Glo MT Cell Viability Assay in HepG2 cells - 24 hour (AID 1224867). Further: nearly all actives have a fitted effect of over 50% in size. Put shortly:
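Viability was tracked continuously by NanoLuc luminescence from prosubstrate reduced by living HepG2 cells, at successive time points over 40 h of compound exposure. Cells with reagent were preincubated 5 h at 37 °C before compound addition.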

Assay [7] can be described thus: qHTS RealTime-Glo MT Cell Viability Assay in HEK293 cells - 32 hour (AID 1224868). Further: nearly all actives have a fitted effect of over 50% in size. Further: potency means the concentration at half of the fitted maximal effect. Put shortly:
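Viability tracked continuously by luminescence as live cells reduce a prosubstrate for NanoLuc; HEK293 cells preincubated 5 h, compound-treated at 37 C, and read at 0, 8, 16, 24, 32 and 40 h.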

The nature of assay [8]: A CellTox Green Cytotoxicity Assay to monitor cytotoxicity in HEK293 cells - 0 hour (AID 1224869). Further: nearly all actives have a fitted effect of over 50% in size. Put shortly:
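Seeding of HEK293 cells together with cytotoxicity dye preceded a 5 h incubation at 37 C/5% CO2. Test compounds in DMSO were then added and fluorescence monitored across 40 h.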

The nature of assay [9]: qHTS assay to identify small molecule agonists of H2AX - cell viability counter screen (AID 1224847; calls by dose curve; further: nearly all actives have a fitted effect of over 30% in size; further: potency means the concentration at half of the fitted maximal effect). Put shortly:
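Viability of CHO-K1 (wild type) cells after 3 hr compound exposure was measured by CellTiter-Glo luminescence.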

Unmarked numbers belong to inactive results. Records with an inconclusive call do not appear. Activity calls are given as the source filed them. Unless noted, the call rests on the fitted dose curve; in most records, active means well fitted curve in the direction sought with a large enough effect in the repeat runs; inconclusive means weak or mixed curves; inactive means no such curve, though single readings can be large; an effect the other way counts as inactive or inconclusive.
On the % scale 0 is the no-effect control and ±100 the full control effect.

Turning to `c1ccc(CCCc2ccccn2)cc1`, the Potency result in [1], in assay [4], in [7] and in assay [8] was “inactive” in each case. In addition, the call in [2], in [3] and in assay [6] was inactive. The activity change, positive = activation in assay [5] is 34.3% (active).
`NC1CCN(c2cccc(Cl)n2)CC1`: the Potency entry in assay [1], in [9], in [7] and in [8] was “inactive” throughout. The call in assay [2] and in assay [6] was inactive.
Regarding `Cc1c(C)n(CCN(C)C)c2ccc(C(=O)OCCN(C)C)cc12`, the Potency result in [9], in assay [4] and in [8] was “inactive” each time. Further, the activity change, positive = activation in [5] was -20.1% [at 42.5 µM]. Also, in assay [6], the outcome was inactive.
For the compound `OC/C=C/c1ccccc1`, the Potency entry in [1], in [9], in [7] and in assay [8] was “inactive” in each case. In addition, the outcome in assay [2], in assay [3] and in assay [6] was inactive.
Regarding `C/C=C1\C(=O)C[C@H]2[C@@H]3CCC4=CC(=O)CC[C@]4(C)[C@H]3CC[C@]12C`, the Potency entry in assay [1] and in [8] was “inactive” each time. Besides, the compound was called inactive in assay [2], in assay [3] and in [6]. Moreover, the Potency in assay [7] was 21.4 µM (active).
With `NC(=O)Nc1nc2ccccc2[nH]1`, the Potency entry in assay [1], in assay [7] and in [8] was “inactive” each time. Also, the outcome in assay [3] and in [6] was inactive.
For the compound `OCCCCCCO`, the Potency result in assay [1], in assay [9], in [7] and in [8] was “inactive” each time. Besides, the outcome in [2], in [3] and in assay [6] was inactive.
For `O=C(O)/C=C/c1ccc(Cn2ccnc2)cc1`, the Potency entry in [1], in assay [9], in assay [7] and in [8] was “inactive” each time. The compound was classed as inactive in assay [2] and in assay [6].
As for `C=C[Si](OC)(OC)OC`, the Potency entry in assay [1], in [9], in [7] and in assay [8] was “inactive” throughout. Further, the call in [2], in assay [3] and in assay [6] was inactive.
For `CCCCN(CCO)CCO`, the Potency entry in [1], in assay [9], in assay [7] and in [8] was “inactive” each time. Also, the result in assay [3] and in assay [6] was inactive. Besides, in assay [5], the activity change, positive = activation was 3.71%.
On to `CC(=O)N[C@@H](CCC(N)=O)C(=O)O`, for which the outcome in assay [2], in assay [3] and in assay [6] was inactive. Further, the Potency entry in assay [9] and in assay [7] was “inactive” each time.
In the case of `OC1OC[C@@H](O)[C@H](O)[C@H]1O` (stereo partly drawn), the Potency entry in [1], in [7] and in [8] was “inactive” each time. Also, the compound was called inactive in assay [2], in [3] and in assay [6].
For the compound `Cc1cc(C)c(NC(=O)CN(CC(=O)O)CC(=O)O)c(C)c1Br`, the Potency result in assay [1], in assay [7] and in assay [8] was “inactive” each time. For the same compound, the call in assay [3] and in [6] was inactive.
As to `CN(C)C(=O)C(CCN1CCC(O)(c2ccc(Cl)cc2)CC1)(c1ccccc1)c1ccccc1`, in assay [2], the call was inactive. In addition, the Potency entry in assay [9] and in assay [8] was “inactive” each time. Moreover, the activity change, positive = activation in assay [5] is -39.4% [at 42.5 µM]. In addition, in assay [7], the Potency is 10.7 µM (active).
In the case of `C=C(C)C(=O)NCCCN(C)C`, the outcome in assay [2], in [3] and in assay [6] was inactive. The Potency result in [9], in assay [7] and in assay [8] was “inactive” in each case.
For `CC(C)=CCC/C(C)=C/C(=O)O`, the Potency result in assay [1], in assay [7] and in assay [8] was “inactive” in each case. In addition, the result in assay [2], in [3] and in [6] was inactive.
On to `CC/C=C\CCCCO`, for which the Potency result in assay [1], in assay [9], in [7] and in assay [8] was “inactive” throughout. In addition, the result in assay [2], in assay [3] and in assay [6] was inactive.
As for `C=C(C)[C@H]1CC=C(C)CC1`, the Potency entry in [1], in assay [9], in assay [7] and in assay [8] was “inactive” in each case. The compound was classed as inactive in [2], in [3] and in [6].
`CCN(CC)C(=O)c1ccc(O)c(OC)c1`: the compound was classed as inactive in assay [2] and in assay [6]. The Potency result in assay [7] and in assay [8] was “inactive” in each case.
Take `CC(C)c1cccc(C(C)C)c1N`: the Potency entry in [1], in assay [7] and in assay [8] was “inactive” in each case. For the same compound, the outcome in assay [2], in assay [3] and in assay [6] was inactive. In addition, the activity change, positive = activation in assay [5] is 0.341%.
`CCCCOCC(C)OCC(C)O` (stereo not drawn): the Potency entry in assay [1], in [7] and in [8] was “inactive” throughout. Besides, the outcome in assay [2], in assay [3] and in assay [6] was inactive.
In the case of `O=c1[nH]c(=O)n([C@H]2O[C@H](CO)[C@@H](O)[C@@H]2O)cc1/C=C\Br`, the Potency entry in [1], in [9], in assay [7] and in [8] was “inactive” each time. Further, the compound was called inactive in assay [2], in assay [3] and in assay [6].
Turning to `C(=C(c1ccccc1)c1ccccc1)c1ccccc1`, the Potency entry in assay [1], in [7] and in assay [8] was “inactive” throughout. The outcome in assay [2], in [3] and in [6] was inactive. Moreover, the Potency in assay [9] was 80 µM (active).
`CCCCCCCCCCCCI`: the compound was called inactive in assay [2] and in [3]. Further, the Potency result in assay [9], in assay [7] and in [8] was “inactive” throughout.
Consider `CSc1nc(NC2CC2)nc(NC(C)(C)C)n1`, for which the Potency entry in [1], in assay [9] and in assay [8] was “inactive” throughout. For the same compound, the call in assay [3] and in assay [6] was inactive. Moreover, the Potency in assay [7] is 24.5 µM (active).
With `CC1=CCC2C(C1)C2(C)C` (stereo not drawn), the Potency entry in [1], in assay [7] and in [8] was “inactive” each time. In addition, the call in assay [2], in assay [3] and in assay [6] was inactive.
For `Oc1ccc2c(c1)OC[C@@H](N1CCC(O)(c3ccc(F)cc3)CC1)[C@H]2O`, the outcome in assay [2], in assay [3] and in assay [6] was inactive. Further, in [5], the activity change, positive = activation was 111% [at 42.5 µM] (active). The Potency entry in assay [7] and in assay [8] was “inactive” throughout.
Take `c1ccc(SCCSc2ccccc2)cc1`: the Potency entry in assay [1], in assay [9], in [4], in assay [7] and in assay [8] was “inactive” each time. Also, the outcome in assay [3] and in assay [6] was inactive. For the same compound, the activity change, positive = activation in [5] is 69.4% (active).
